Hit rate of the full screen: of about 52,000 compounds, about 4,300 (8.3%) were called active. Cut-off read from the data, not from the text of the source: active = survival mostly below about 52% (no sharp cut-off); inactive = mostly above about 56%. The list comes from a sample in which actives are over-represented; it also holds similar structures and randomly drawn compounds.

This test deals with DeltatarO mutant. Put plainly: S. aureus survival, RN4220 and DeltatarO strains – OD600, teichoic acid synthesis inhibitors, primary screen (AID 463173). The settings on record: S. aureus RN4220 wild type/DeltatarO growth, OD600, 18 h, stronger effect = lower value, screened at 18.75 µg/mL (by protocol).
Take `COC(=O)c1c(NC(=O)C2c3ccccc3Oc3ccccc32)sc2c1CCC(C(C)(C)C)C2` (centres undefined): the survival is 78% (inactive). Consider `Cc1ccc(CCNC(=O)c2cc(C)nc3c2c(C)nn3-c2ccc(C)cc2)cc1`, for which the survival was 25% (active). `Cn1c(=O)c(=O)n(C)c2cc(N3CCCC3)c(NC(=O)c3ccccc3Cl)cc21`: the survival is 90% (inactive). Turning to `COc1cc2c(=O)n(Cc3ccccc3Cl)c(=O)n(CC(=O)Nc3ccc(C)c(C)c3)c2cc1OC`, the survival was 83% (inactive). With `CC(=O)c1cccc(NC(=O)Cc2noc3ccccc23)c1`, the survival was 49% (inactive). `CCOc1ccccc1NC(=O)N(Cc1ccc(C)o1)C1CCN(C(C)=O)CC1`: the survival is 101% (inactive). As for `O=C(c1cc2ccc3cccnc3c2[nH]1)N1CCN(c2ccccc2)CC1`, the figure is 75% (inactive); as for `CCS(=O)(=O)c1oc(-c2ccc(F)cc2)nc1S(=O)(=O)c1ccc(Br)cc1`, -5% (active).

On to `CCOc1ccc(Nc2nc3c(S(=O)(=O)c4ccc(CC)cc4)nnn3c3ccc(Cl)cc23)cc1`, for which the survival was 104% (inactive).

Take `O=C(Nc1cccc(C(F)(F)F)c1)N1CCC(CN2CCCCCC2)CC1`: the survival is 83% (inactive).

Take `Cc1cc(C)c2oc(C(=O)Nc3c(C(=O)Nc4ccccc4)oc4ccccc34)cc(=O)c2c1`: the survival is 51% (active). On to `Cc1ccc(CCNC(=O)c2ccc(Cn3c(=O)c4cccn4c4cccnc43)cc2)cc1`, for which the survival is 52% (inactive).

As to `CCOc1ccccc1N(CC)C(=O)c1cc2ccc3cccnc3c2[nH]1`, the survival is 102% (inactive). As to `O=C(CSc1nc2ccccc2nc1Cc1ccc(Cl)cc1)NCCc1ccccc1`, the survival is 69% (inactive). Regarding `Cc1ccc(NC(=O)CSc2nccn2Cc2ccco2)cc1Cl`, the survival was 87% (inactive). Regarding `Cc1ccc2c(=O)cc(C(=O)Nc3sc4c(c3C(=O)NCC3CCCO3)CCCC4)oc2c1C` (centres undefined), the survival was 85% (inactive). Turning to `COc1ccc(OC)c(NC(=O)c2nc(SCc3ccc(F)cc3)ncc2Cl)c1`, the survival is 77% (inactive). Consider `Cc1oc(-c2ccc(Cl)cc2)nc1CN1CCCC(C(=O)NCc2ccc(Cl)cc2)C1` (centres undefined), for which the survival was 59% (inactive). With `Oc1ccc(Nc2nc(-c3ccc(Cl)cc3)nc3ccccc23)cc1`, the survival is 3% (active). `Cc1cc(=O)[nH]c2nnc(SCC(=O)Nc3ccc(OC(F)(F)F)cc3)n12`: the survival is 74% (inactive). As for `COc1cccc(CNC(=O)c2cc(-c3cccc(OC)c3)n[nH]2)c1`, the figure is 71% (inactive); as for `COc1ccc(C2CC(=O)NC(NC(=O)c3ccc(Br)cc3)=N2)c(OC)c1OC` (centres undefined), 86% (inactive). Consider `Cc1ccn2c(NC(=O)c3cccc(Cl)c3)c(-c3ccccc3)nc2c1`, for which the survival is 65% (inactive). Turning to `Cc1cc(C)cc(NC(=O)CCn2cnc3ccccc3c2=O)c1`, the survival is 77% (inactive). On to `Cc1cccc(N2CCN(C(=O)Cn3cnc4sc(C)c(S(=O)(=O)N5CCN(c6ncccn6)CC5)c4c3=O)CC2C)c1` (centres undefined), for which the survival is 67% (active). For the compound `CCOc1ccc2oc(=O)cc(CN3CCN(c4ccc(Cl)cc4)CC3)c2c1`, the survival is 97% (inactive).

In the case of `Cc1cccc(CCn2c(=O)c3ccccc3n(CC(=O)Nc3ccccc3F)c2=O)c1`, the survival is 76% (inactive). For `COc1ccccc1OCc1nc(C#N)c(NCc2ccc(C)cc2)o1`, the survival is 83% (inactive).

In the case of `COc1ccccc1N1CCN(S(=O)(=O)c2ccc(-c3ccno3)cc2OC)CC1`, the survival was 86% (inactive).

Regarding `COc1ccc(S(=O)(=O)c2cnc3ccc(Cl)cc3c2N2CCCCC2C)cc1` (centres undefined), the survival was 134% (inactive). As for `O=C(c1ccccc1)n1nc(-c2ccc(Cl)cc2)nc1NCc1ccco1`, the figure is 23% (active); as for `Cc1ccc(NC(=O)CCNS(=O)(=O)c2ccc3c(c2)CCCC(=O)N3)cc1`, 77% (inactive). As for `Cc1ccc(NC(=O)Cn2nnc(C(=O)NCCc3ccccc3)c2N)cc1Cl`, the survival was 105% (inactive). Consider `Cc1ccc(CN(Cc2ccco2)C(=O)c2oc3ccc(C)cc3c2C)cc1`, for which the survival was 54% (inactive). With `Cc1ccc2scc(N3CCc4ccccc4C3)c(=O)c2c1`, the survival is 73% (inactive). With `COc1ccc(Cc2nnc(NC(=O)c3cccs3)s2)cc1OC`, the survival was 100% (inactive).

As for `COc1ccc(-c2ccc(CCC(=O)O)n2-c2cc(Cl)ccc2O)cc1`, the survival was 52% (inactive).

With `CCc1ccc(NC(=O)C2(c3cccs3)CCOCC2)cc1`, the survival is 73% (inactive). Regarding `Cn1cccc1/C=N/NC(=O)c1ccccn1`, the survival was 77% (inactive). For `COc1ccc2oc(=O)cc(CN3CCN(C(=O)c4ccccc4)CC3)c2c1`, the survival is 41% (active). As to `O=C(NCCc1ccccc1)C(=O)NCC(c1cccnc1)N1CCN(c2ccccc2)CC1` (centres undefined), the survival is 51% (inactive). On to `CN(C)CCNC(=O)Cn1c(=O)c2cccn2c2ccc(F)cc21`, for which the survival was 103% (inactive).

Consider `CCOC(=O)C1CCCN(C(=O)c2nn(-c3ccc(C)cc3)c(=O)c3c2c2ccccc2n3C)C1` (centres undefined), for which the survival was 90% (inactive).

On to `COc1ccc(OC)c(-c2cc(C(=O)NCc3ccc(Cl)cc3)no2)c1`, for which the survival is 47% (inactive). For `CCC(C)NC(=O)Cn1c(=O)ccc2cc(S(=O)(=O)N3CCCC3)ccc21` (centres undefined), the survival was 37% (active). As to `Cc1ccc(COC(=O)c2[nH]c3c(c2C)C(=O)CC(c2ccc(N(C)C)cc2)C3)cc1` (centres undefined), the survival is 77% (inactive). In the case of `O=C(O)c1ccc(-n2c(/C=C\c3ccc(O)cc3)nc3ccccc3c2=O)cc1` it was 58% (active); in that of `CCOc1ccc(NC(=O)c2cnn3c2NC(c2ccccc2)=CC3c2cccc(OC)c2OC)cc1` (centres undefined), 62% (inactive). Consider `Cc1ccc(C(=O)Nc2ccccc2)cc1S(=O)(=O)Nc1ccc(Br)cc1`, for which the survival was 6% (active). For `CCCCCN1C(C(=O)c2ccccc2)=C(OC(=O)CC)c2ccccc2S1(=O)=O`, the survival was -4% (active). In the case of `Cc1ccc(-n2nnc(-c3nsc(NC(=O)c4ccccc4C)n3)c2C)cc1Cl` it was 134% (inactive); in that of `Cc1ccn2c(Nc3ccccc3C)c(-c3ccccn3)nc2c1`, 11% (active); in that of `COc1ccc(C(=O)N2c3ccccc3C(C)(c3ccc(Cl)cc3)CC2(C)C)cc1` (centres undefined), 11% (active). Take `Cc1ccc(CNC(=O)c2nn(-c3ccc(Cl)cc3)nc2CO)cc1`: the survival is 94% (inactive).

On to `Cc1ccc(C(=O)N2C(C)CCCC2C)c(Cl)c1` (centres undefined), for which the survival is 70% (inactive).

As for `Cc1ccc(C2=NC(c3ccc(F)cc3)=Nc3ccc(C)cc3N2)cc1`, the survival is 72% (inactive).

For `CN(C)c1ccc(C(CC(=O)O)NC(=O)c2ccc(Cl)cc2)cc1` (centres undefined), the survival was 104% (inactive). Take `COc1ccc(C2C(=O)N(C3CCCCCC3)CC(=O)N2Cc2ccc(C)cc2)cc1` (centres undefined): the survival was 60% (inactive). In the case of `CCOC(=O)c1[nH]c(C)c(CCC(=O)NC(C)c2ccccc2)c1C` (centres undefined) it was 83% (inactive).
